We go through 42 compounds from PubChem BioAssay (EPA / NIEHS).

SMILES strings stand for the structures. Records with an inconclusive call do not appear. The source made the active and inactive calls. The calls were made as follows: active = hit-call score of the fitted dose curve at least 0.9, where 1 is the maximum; inconclusive = response in the unintended direction; inactive = score below 0.9.

In assay [1] the test system is zebrafish Androgen Receptor (AR), gene 100005148. The assay is described as follows: ATG_zfAR_XSP1: Attagene TRANS-FACTORIAL Multi-Species (XSP1) HepG2 Assay for zebrafish Androgen Receptor (AR) (AID 2283771). The gist of the method:
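Gain-of-signal versus DMSO was measured as reporter transcripts quantified by RT-PCR, fluorescent labelling and capillary electrophoresis after 24 h chemical exposure. The cells were HepG2 expressing a chimeric zebrafish AR-GAL4, co-stimulated with 3 nM 6-alpha-fluorotestosterone.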

Assay [2] has as its target AR (gene 367) (UniProt P10275). The assay can be described thus: ACEA_AR_agonist_80hr: ACEA Biosciences xCELLigence Real-Time Cell Analysis on Androgen Receptor Agonism for Proliferation (AID 2283783).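 Also: hits increase impedance growth signal above DMSO baseline.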 In a few lines:
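Impedance (RT-CES) growth signal at 80 h post-dose; 22Rv1 cells, 8-pt 1:4 series, top 100 uM final, DMSO ≤0.5%; duplicate plates; gain-of-signal fit relative to DMSO baseline.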

Assay [3] can be described thus: STM_H9_NormalizedViability: Cytotoxicity Assessment at 120 hours in the Stemina devTOX quickPredict H9 human embryonic stem cell (hESC)-based Assay (AID 2283784). In a few lines:
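CellTiter-Fluor RFU, background-subtracted, expressed relative to 0.1% DMSO neutral control by plate. Pluripotent H9 cells; treatment with daily re-dosing. Plates carried 1uM methotrexate (positive) and 5 nM methotrexate (negative) references.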

Assay [4] deals with AR (gene 367) (UniProt P10275). The assay is described as follows: ACEA_AR_antagonist_80hr: ACEA Biosciences xCELLigence Real-Time Cell Analysis on Androgen Receptor Antagonism for Proliferation (AID 2283787).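 Also: 22Rv1 human prostate cancer cells with growth followed by electrical impedance; hits lower the impedance growth signal relative to DMSO.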 In a few lines:
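Measures real-time proliferation of 22Rv1 prostate cancer cells by electrode impedance at 80 hours after dosing. Test articles ran at eight concentrations (1:4 steps, top 100 uM final) in biological duplicate.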

Assay [5] relates to turtle Androgen Receptor (AR), gene 101947425. The assay can be described thus: ATG_trAR_XSP1: Attagene TRANS-FACTORIAL Multi-Species (XSP1) HepG2 Assay for turtle Androgen Receptor (AR) (AID 2283786). In a few lines:
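Partial androgen stimulation is provided by 3 nM 6-alpha-fluorotestosterone in a multi-species trans-factorial panel expressing a turtle AR–GAL4 fusion in HepG2. After 24 h, reporter mRNA is measured by RT-PCR and capillary electrophoresis and fitted upward against DMSO.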

A short description of assay [6]: ACEA_ER_AUC_viability: ACEA Biosciences xCELLigence Real-Time Cell Analysis on Estrogen Receptor Agonism for Viability (AID 2283782).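 Also: hit means loss of impedance signal meaning reduced cell growth or viability.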 In a few lines:
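Read-out: real-time electrical impedance (RT-CES) area under curve, loss of signal taken as reduced viability, normalized to DMSO baseline. T-47D cells, charcoal-stripped serum medium, compounds up to 100 uM final, continuous exposure, 80 h.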

Assay [7] is described as follows: ACEA_AR_agonist_AUC_viability: ACEA Biosciences xCELLigence Real-Time Cell Analysis on Androgen Receptor Agonism for Viability (AID 2283775).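 As to AC50: viability read 80 hours after compound addition.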 The gist of the method: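 Viability endpoint from xCELLigence impedance in 22Rv1 prostate cells at 80 h. Eight-point series, 100 uM maximum final.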
Assay [8] can be described thus: ACEA_AR_antagonist_AUC_viability: ACEA Biosciences xCELLigence Real-Time Cell Analysis on Androgen Receptor Antagonism for Viability (AID 2283776).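 Also: 22Rv1 human prostate cancer cells growing on impedance electrode plates; area under impedance growth curve at 80 h after dosing as viability; hits lower the growth signal relative to DMSO meaning cytotoxicity.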 The gist of the method:
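Real-time electrical impedance tracks 22Rv1 proliferation after continuous compound exposure (top 100 uM final, 1:4 steps, 8 concentrations). The 80 h area-under-curve serves as the cytotoxicity readout relative to DMSO.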

Chain of AR (gene 367) (P10275 whole entry, looked up): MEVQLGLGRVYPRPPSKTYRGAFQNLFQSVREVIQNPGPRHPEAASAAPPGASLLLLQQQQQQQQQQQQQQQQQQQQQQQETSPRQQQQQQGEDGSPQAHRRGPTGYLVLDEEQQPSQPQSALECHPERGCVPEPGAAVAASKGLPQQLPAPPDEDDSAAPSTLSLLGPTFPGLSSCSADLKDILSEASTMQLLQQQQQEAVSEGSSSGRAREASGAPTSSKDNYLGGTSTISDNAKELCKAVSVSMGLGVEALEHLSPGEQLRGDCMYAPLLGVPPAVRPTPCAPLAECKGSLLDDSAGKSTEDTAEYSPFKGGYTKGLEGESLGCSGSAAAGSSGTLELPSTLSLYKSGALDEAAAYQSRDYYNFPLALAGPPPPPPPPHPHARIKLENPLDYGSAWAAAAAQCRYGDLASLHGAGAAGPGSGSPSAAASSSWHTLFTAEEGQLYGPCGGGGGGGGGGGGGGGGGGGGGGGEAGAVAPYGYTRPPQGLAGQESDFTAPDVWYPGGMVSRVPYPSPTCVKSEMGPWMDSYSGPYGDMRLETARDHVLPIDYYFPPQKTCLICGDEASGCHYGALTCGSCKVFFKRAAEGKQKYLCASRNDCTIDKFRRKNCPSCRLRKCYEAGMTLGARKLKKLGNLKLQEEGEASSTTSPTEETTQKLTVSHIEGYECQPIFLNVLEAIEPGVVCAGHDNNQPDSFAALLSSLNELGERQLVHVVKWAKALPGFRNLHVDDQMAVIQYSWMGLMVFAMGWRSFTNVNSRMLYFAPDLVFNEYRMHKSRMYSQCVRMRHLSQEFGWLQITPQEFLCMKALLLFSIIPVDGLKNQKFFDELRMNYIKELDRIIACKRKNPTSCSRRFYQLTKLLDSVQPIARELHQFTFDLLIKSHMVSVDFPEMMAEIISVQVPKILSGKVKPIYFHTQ

For the compound `CSC(=O)c1c(C(F)F)nc(C(F)(F)F)c(C(=O)SC)c1CC(C)C`, the result in assay [1] was inactive.
Regarding `CC(C)NC(=O)N1CC(=O)N(c2cc(Cl)cc(Cl)c2)C1=O`, the compound was classed as inactive in assay [1].
Usually AC50 stands for the concentration at which the activity in the assay is half-maximal. As for `CC1(C)CCC(=Cc2ccc(Cl)cc2)C1(O)Cn1cncn1` (stereo not drawn), the result (in the assay with AR (gene 367) [2]; in assay [3]) was inactive. Also, the AC50 with AR (gene 367) [4] is 13.1 µM (active).
As to `CCN(CC)C(=O)C(C)Oc1cccc2ccccc12` (stereo not drawn), the outcome in assay [3] was inactive.
On to `Cc1c(COC(=O)[C@@H]2[C@H](/C=C(\Cl)C(F)(F)F)C2(C)C)cccc1-c1ccccc1`, for which the outcome in assay [5] was inactive.
Same read-out and setting: in the case of `CC1(C)C(C=C(Cl)Cl)C1C(=O)OC(C#N)c1cccc(Oc2ccccc2)c1` (stereo not drawn) it was “inactive”.
In the case of `COCc1cnc(C2=NC(C)(C(C)C)C(=O)N2)c(C(=O)O)c1` (stereo not drawn), the compound was called inactive (in assay [6]; with AR (gene 367) [2]; in assay [3]).
As for `CCCN(CC)CC1COC2(CCC(C(C)(C)C)CC2)O1` (stereo not drawn), the AC50 was 77.3 µM (active) in assay [7], 77.7 µM (active) in assay [8] and 81 µM (active) in assay [6]. In assay [3], the result was inactive.
For `CS(=O)(=O)c1ccc(C(=O)C2C(=O)CCCC2=O)c([N+](=O)[O-])c1`, the result in assay [3] was inactive.
In the case of `CCCCOCN(C(=O)CCl)c1c(CC)cccc1CC`, the half-maximal activity concentration (AC50) in assay [7] was 85.2 µM (active); in assay [8] it was 70.9 µM (active); in assay [6], 87.6 µM (active); with AR (gene 367) [2], 10.5 µM (active); with AR (gene 367) [4], 75.7 µM (active).
Regarding `COC(=O)c1c(C(F)F)nc(C(F)(F)F)c(C2=NCCS2)c1CC(C)C`, the compound was called inactive (in assay [7]; in assay [8]; in the assay with AR (gene 367) [4]).
`Clc1cccc(C(Cl)(Cl)Cl)n1`: the result (in assay [7]; in assay [8]; in assay [6]; in assay [3]; in the assay with AR (gene 367) [4]) was inactive.
For the compound `Cc1cc(C)nc(Nc2ccccc2)n1`, the call in assay [7], in assay [8], in assay [6] and in assay [3] was inactive.
`O=C(O)c1c(Cl)ccc2cc(Cl)cnc12`: the result in assay [8] and in assay [6] was inactive.
On to `COc1cc(OC)nc(NC(=O)NS(=O)(=O)c2ncccc2OCC(F)(F)F)n1`, for which the result in assay [7] and in assay [3] was inactive.
On to `CCCCC(C#N)(Cn1cncn1)c1ccc(Cl)cc1` (stereo not drawn), for which the half-maximal activity concentration (AC50) in assay [7] was 83.1 µM (active); in assay [8] it was 79 µM (active); in assay [3], 56 µM (active). Also, the outcome in assay [6] was inactive.
Take `CC(C)N1C(=O)N(c2ccccc2)CSC1=NC(C)(C)C`: the AC50 is 28.9 µM (active) in assay [7], 50 µM (active) in assay [8], 89.6 µM (active) in assay [6] and 50 µM (active) with AR (gene 367) [4].
Turning to `COC(=O)N(C(=O)N1CO[C@@]2(C(=O)OC)Cc3cc(Cl)ccc3C2=N1)c1ccc(OC(F)(F)F)cc1`, the AC50 was 18.3 µM (active) in assay [7], 18.5 µM (active) in assay [8], 69.2 µM (active) in assay [6] and 40 µM (active) with AR (gene 367) [4].
For `O=C(Nc1ccccc1-c1ccc(Cl)cc1)c1cccnc1Cl`, the AC50 in assay [7] was 61.3 µM (active); in assay [8], 50 µM (active). In addition, the call in assay [6] and in assay [3] was inactive.
As to `CS(=O)(=O)c1cc(C(F)(F)F)ccc1C(=O)c1cnoc1C1CC1`, the result in assay [8], in assay [6] and in assay [3] was inactive.
In the case of `Cn1c(-c2ccccc2)cc(-c2ccccc2)[n+]1C`, the AC50 is 28.7 µM (active) in assay [7], 41.7 µM (active) in assay [8] and 31.1 µM (active) in assay [3].
Consider `COP(=S)(OC)SCn1nnc2ccccc2c1=O`, for which the results for the AC50 (in assay [7]; in assay [8]; with AR (gene 367) [4]) were 79.9 µM (active), 64.7 µM (active) and 83.1 µM (active), respectively. Also, in the assay with AR (gene 367) [2], the call was inactive.
Take `CCNC(=O)NC(=O)C(C#N)=NOC`: the call in assay [8], in assay [6] and in assay [3] was inactive.
Consider `CC(C)Nc1nc(Cl)nc(NC(C)C)n1`, for which the call in assay [8], in assay [6] and in assay [3] was inactive.
With `CCOP(=S)(OCC)Oc1nc(Cl)n(C(C)C)n1`, the outcome in assay [7], in assay [8] and in assay [3] was inactive.
As for `N#CN=C1SCCN1Cc1ccc(Cl)nc1`, the compound was classed as inactive in assay [7], in assay [8] and in assay [3].
`CC(C)(C)C(=O)C(Oc1ccc(Cl)cc1)n1cncn1` (stereo not drawn): the result in assay [7], in assay [8] and in assay [3] was inactive.
Take `COc1ccc(-c2ccccc2)cc1NNC(=O)OC(C)C`: the compound was classed as inactive (in assay [7]; in assay [8]; in assay [6]; in the assay with AR (gene 367) [4]). For the same compound, the AC50 in assay [3] is 45.6 µM (active).
On to `CO/N=C(/C1=NOCCO1)c1ccccc1Oc1ncnc(Oc2ccccc2Cl)c1F`, for which the AC50 in assay [7] was 43 µM (active); in assay [8], 55.5 µM (active); in assay [6], 91.8 µM (active); in assay [3], 35.2 µM (active).
In the case of `CCOc1cc(C(C)(C)C)ccc1C1COC(c2c(F)cccc2F)=N1` (stereo not drawn), the AC50 is 24 µM (active) in assay [7], 19.1 µM (active) in assay [8], 51.2 µM (active) in assay [6] and 13.2 µM (active) in the assay with AR (gene 367) [4]. For the same compound, the compound was classed as inactive with AR (gene 367) [2].
As for `CNC(=O)Oc1cccc2ccccc12`, the AC50 in assay [8] is 24.8 µM (active). Besides, the compound was classed as inactive in assay [6].
With `CCOP(=O)(OCC)Oc1nc(Cl)c(Cl)cc1Cl`, the concentration at half-maximal activity (AC50) in assay [7] was 72.4 µM (active); in assay [8] it was 72.7 µM (active); in assay [6], 68.3 µM (active); with AR (gene 367) [4], 76 µM (active). Also, in the assay with AR (gene 367) [2], the compound was called inactive.
Consider `CC(C)C1(C)N=C(c2ncccc2C(=O)O)NC1=O` (stereo not drawn), for which the outcome in assay [7], in assay [8] and in assay [3] was inactive.
Turning to `CCNP(=S)(OC)O/C(C)=C/C(=O)OC(C)C` (stereo not drawn), the compound was called inactive in assay [7], in assay [8] and in assay [3].
For the compound `CCOc1nc(C(Cl)(Cl)Cl)ns1`, the result in assay [7], in assay [8] and in assay [3] was inactive.
As to `Cc1cnc(C2=NC(C)(C(C)C)C(=O)N2)c(C(=O)O)c1` (stereo not drawn), the compound was classed as inactive (in assay [7]; in assay [8]; with AR (gene 367) [2]; in the assay with AR (gene 367) [4]).
In the case of `O=C1C2CC=CCC2C(=O)N1SC(Cl)(Cl)Cl` (stereo not drawn), the AC50 in assay [7] is 24.5 µM (active); in assay [8], 17.2 µM (active). For the same compound, the result in assay [3] was inactive.
Turning to `N#Cc1c[nH]cc1-c1cccc2c1OC(F)(F)O2`, the AC50 in assay [7] was 32.5 µM (active); in assay [3] it was 76.4 µM (active). The compound was called inactive in assay [6].
With `Nc1c(Cl)c(F)nc(OCC(=O)O)c1Cl`, the compound was called inactive (in assay [7]; in assay [8]; in the assay with AR (gene 367) [2]; with AR (gene 367) [4]).
On to `CCCCC(O)(Cn1cncn1)c1ccc(Cl)cc1Cl` (stereo not drawn), for which the AC50 in assay [7] was 69.8 µM (active); in assay [8] it was 50 µM (active); in assay [6], 75.5 µM (active); in assay [3], 78.3 µM (active); with AR (gene 367) [4], 57.3 µM (active). In addition, the compound was classed as inactive with AR (gene 367) [2].
With `COC(=O)NS(=O)(=O)c1ccc(N)cc1`, the compound was classed as inactive in assay [8] and in assay [6].
Regarding `CC1(C)CON(Cc2ccccc2Cl)C1=O`, the call in assay [7] and in assay [3] was inactive. In assay [8], the AC50 was 18.6 µM (active).
